Drawing on PubChem BioAssay (EPA / NIEHS), this text covers outcome and AC50 for five compounds.

Records with an inconclusive call do not appear. Calls of active or inactive are those of the source. How the source made its calls, unless noted: active means hit-call score of the fitted dose curve at least 0.9, where 1 is the maximum; inactive means score below 0.9.

The nature of assay [1]: ACEA_ER_80hr: ACEA Biosciences xCELLigence Real-Time Cell Analysis on Estrogen Receptor Agonism for Proliferation (AID 2282667; active means hit-call score of the fitted dose curve at least 0.9, where 1 is the maximum). Conditions: T47D proliferation, impedance (xCELLigence), 80 h. The essentials:
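Impedance readout (RT-CES) of T47D proliferation at 80 h post-dose; gain of signal vs DMSO baseline. Compounds: 8 conc, 1:4 serial, top 100 uM final, ≤0.5% DMSO; biological duplicate.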

Assay [2] is described as follows: ATG_CRE_CIS: Attagene CIS-FACTORIAL HepG2 Assay for human cAMP Responsive Element (CRE) binding protein 3 (AID 2282926). Conditions: HepG2 CRE cis-reporter, Attagene multiplexed mRNA; actives raise or lower the signal. The essentials: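 Endogenous CRE-binding activity in HepG2 is reported through a cis-regulated transfected reporter. Following a day of exposure, mRNA levels are determined by reverse transcription PCR and fluorescent fragment analysis; fits run in both directions versus DMSO.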

Assay [3] concerns the target CCAAT/enhancer-binding protein beta (Homo sapiens) (UniProt P17676). As to the kind of experiment: ATG_C_EBP_CIS: Attagene CIS-FACTORIAL HepG2 Assay for human CCAAT/Enhancer Binding Protein (C/EBP) beta (AID 2282927). The note with it: HepG2 Attagene cis-factorial transcription factor reporter; actives raise or lower the signal. A digest of the protocol:
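Following a 24 h incubation with test chemical, transfected HepG2 cells yielded RNA whose reporter transcripts were quantified by RT-PCR and fluorescent capillary electrophoresis, with DMSO serving as baseline for bidirectional fitting.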

The nature of assay [4]: ATG_CMV_CIS: Attagene CIS-FACTORIAL HepG2 Assay for human CMV (Internal Marker) (AID 2282928).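 Further: endpoint acts as a background internal control marker rather than a target.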 The note with it: HepG2 CMV promoter reporter, transcription factor profiling; actives raise or lower the signal. A digest of the protocol:
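CMV internal-marker background readout in transiently transfected HepG2 cells bearing cis-regulated reporter units. Reporter mRNA is measured 24 h after dosing by RT-PCR and capillary electrophoresis, with bidirectional fitting against DMSO.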

Assay [5] has as its target Aryl hydrocarbon receptor (Homo sapiens) (UniProt P35869). As to the kind of experiment: ATG_Ahr_CIS: Attagene CIS-FACTORIAL HepG2 Assay for human Aryl Hydrocarbon Receptor (Ahr) (AID 2282930). Conditions: HepG2 AhR cis-factorial reporter transcription; actives raise or lower the signal. The essentials:
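Values derive from bidirectional fitting against DMSO negative control. Underlying signal: cis-element reporter mRNA in transiently transfected HepG2, harvested 24 h post-dose and measured by RT-PCR plus capillary electrophoresis.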

Assay [6] in a line: ATG_AP_1_CIS: Attagene CIS-FACTORIAL HepG2 Assay for human Activator Protein 1 (AP-1) (AID 2282931). Conditions: HepG2 Attagene cis-factorial AP-1 reporter mRNA; actives raise or lower the signal. The essentials:
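Multiplexed HepG2 reporter assay, 24 h dosing. mRNA induction detected by RT-PCR plus capillary electrophoresis. Activity fitted in both directions against DMSO.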

Assay [7] in a line: ATG_AP_2_CIS: Attagene CIS-FACTORIAL HepG2 Assay for human Activator Protein 2 (AP-2) (AID 2282932). Conditions: HepG2 AP-2 cis-reporter, Attagene transcription factor profiling; actives raise or lower the signal. A digest of the protocol:
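HepG2 cells were transiently transfected with multiple cis-promoter reporter transcription units and dosed for 24 h. Reporter mRNA was measured by RT-PCR with capillary electrophoresis fluorescence; bidirectional fits relative to DMSO baseline.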

A short description of assay [8]: ATG_BRE_CIS: Attagene CIS-FACTORIAL HepG2 Assay for human Bone Morphogenetic Protein (BMP) Response Element (BRE) (AID 2282933). The note with it: HepG2 BMP response element reporter, Attagene transcription factor profiling; actives raise or lower the signal. The essentials: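 Fluorescence-labelled reporter cDNA fragments, separated by capillary electrophoresis, gave the signal for this component of a 52-readout multiplex. HepG2 cells were transfected, exposed to chemicals for 24 h, and compared with DMSO using bidirectional fitting.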

Assay [9] addresses Retinoic acid receptor alpha (Homo sapiens) (UniProt P10276). As to the kind of experiment: ATG_DR5_RAR_CIS: Attagene CIS-FACTORIAL HepG2 Assay for human Retinoic Acid Receptor Alpha (RARE), DR5 submotif (AID 2282934). The note with it: HepG2 Attagene cis-factorial RARE DR5 reporter, mRNA; actives raise or lower the signal. A digest of the protocol:
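Endpoint fitted in both directions relative to DMSO as negative control. It reflects DR5 cis-element reporter mRNA induction in transiently transfected HepG2 cells, measured 24 h after dosing through RT-PCR and fluorescent capillary electrophoresis.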

Assay [10] has as its target Transcription factor E2F1 (Homo sapiens) (UniProt Q01094). As to the kind of experiment: ATG_E2F_CIS: Attagene CIS-FACTORIAL HepG2 Assay for human E2F Transcription Factor 1 (AID 2282935). The note with it: HepG2 Attagene cis-reporter, E2F reporter RNA transcripts; actives raise or lower the signal. The essentials: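 HepG2 cells transiently transfected with multiplexed cis-element reporter units, dosed for 24 h. Reporter mRNA measured by RT-PCR, 6-FAM primer-extension labeling, HpaI digestion and capillary electrophoresis; bidirectional fit versus DMSO baseline.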

A short description of assay [11]: ATG_E_Box_CIS: Attagene CIS-FACTORIAL HepG2 Assay for human Enhancer Box (E-box) (AID 2282936). The note with it: HepG2 E-box cis-reporter transcription, actives raise or lower the signal. A digest of the protocol:
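HepG2 cells transiently transfected with multiplexed cis-element reporter units sensing endogenous transcription factor activity; 24 h compound exposure. Reporter mRNA measured by RT-PCR, 6-FAM primer extension, HpaI digestion and capillary electrophoresis; bidirectional fit versus DMSO.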

Assay [12] can be described thus: ATG_M_61_CIS: Attagene CIS-FACTORIAL HepG2 Assay for M61 Transcription Factor (Internal Marker) (AID 2282937). Conditions: HepG2 Attagene CIS-FACTORIAL M61 internal marker reporter; actives raise or lower the signal. A digest of the protocol: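 Endogenous transcription factor activity in HepG2 is read through transiently transfected cis-element reporter units. After 24 h dosing, RNA undergoes reverse transcription, PCR and primer extension with 6-FAM before capillary electrophoresis; DMSO-referenced bidirectional fit.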

Assay [13] can be described thus: ATG_EGR_CIS: Attagene CIS-FACTORIAL HepG2 Assay for human Early Growth Response 1 (EGR1) (AID 2282938). The note with it: HepG2 Attagene CIS-FACTORIAL EGR reporter mRNA; actives raise or lower the signal. A digest of the protocol: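 Activity is taken as induction or loss of reporter mRNA versus DMSO, fitted bidirectionally. Transcripts from cis-regulated reporter units in transiently transfected HepG2 were measured after 24 h by RT-PCR with capillary electrophoresis.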

Assay [14] in a line: ATG_M_19_CIS: Attagene CIS-FACTORIAL HepG2 Assay for M19 Transcription Factor (Internal Marker) (AID 2282939). The note with it: HepG2 Attagene CIS-FACTORIAL M19 internal marker reporter; actives raise or lower the signal. The essentials:
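HepG2, MRTU transient transfection, 24 h dosing. Total RNA → RT-PCR → 6-FAM primer extension → HpaI digest → CE fluorescence. Bidirectional curve fit, DMSO negative control.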

Assay [15] in a line: ATG_Ets_CIS: Attagene CIS-FACTORIAL HepG2 Assay for human Erythroblast Transformation Specific (ETS) (AID 2282941). Conditions: HepG2 ETS cis-reporter transcription, actives raise or lower the signal. The essentials: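 HepG2 cells transfected with multiple cis-regulated reporter units measuring endogenous ETS-driven transcription, 24 h after dosing. Reporter mRNA quantified by RT-PCR with capillary electrophoresis; bidirectional fit relative to DMSO.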

In assay [16] the target is Hepatocyte nuclear factor 3-beta (Homo sapiens) (UniProt Q9Y261). The assay is described as follows: ATG_FoxA2_CIS: Attagene CIS-FACTORIAL HepG2 Assay for human Forkhead box A2 (FOXA2) (AID 2282942). Conditions: HepG2 cis-reporter transcription factor activity, 24 h; actives raise or lower the signal. A digest of the protocol: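 Reporter transcript induction is measured by fluorescence after capillary electrophoresis of RT-PCR products from HepG2 cells exposed 24 h. Cis-regulated reporter units report endogenous factor activity; curves fitted both directions against DMSO.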

A short description of assay [17]: ATG_FoxO_CIS: Attagene CIS-FACTORIAL HepG2 Assay for human Forkhead box O (FoxO) (AID 2282943). The note with it: HepG2 Attagene cis-reporter, FoxO element, mRNA; actives raise or lower the signal. The essentials:
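Values reflect reporter mRNA induction or loss in HepG2 cells 24 h post-dosing, fitted bidirectionally with DMSO as negative control and baseline. Detection used RT-PCR and fluorescence capillary electrophoresis.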

The nature of assay [18]: ATG_GATA_CIS: Attagene CIS-FACTORIAL HepG2 Assay for human GATA Binding Protein (AID 2282944). The note with it: HepG2 GATA cis-element reporter, Attagene multiplex mRNA; actives raise or lower the signal. A digest of the protocol: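 Cells: HepG2, transiently transfected with cis-regulated reporter transcription units. Exposure: 24 h. Detection: RT-PCR plus capillary electrophoresis of FAM-labeled fragments. Analysis: bidirectional, DMSO as baseline.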

Assay [19] in a line: ATG_ERE_CIS: Attagene CIS-FACTORIAL HepG2 Assay for Estrogen Response Element (ERE) (AID 2282940). Conditions: HepG2 ERE cis-reporter, Attagene RNA transcript; actives raise or lower the signal. A digest of the protocol:
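After a 24 h chemical treatment, RNA from reporter-transfected HepG2 cells is reverse-transcribed, PCR-amplified and fluorescently labelled. Fragments separated by capillary electrophoresis give reporter signal; DMSO serves as negative control.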

Assay [20] can be described thus: ATG_DR4_LXR_CIS: Attagene CIS-FACTORIAL HepG2 Assay for human Liver X Receptor (LXR), DR4 submotif (AID 2282929). The note with it: HepG2 Attagene DR4 cis-reporter, mRNA transcription; actives raise or lower the signal. A digest of the protocol: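 Fluorescence intensity of labelled reporter cDNA fragments, separated by capillary electrophoresis, gives the signal. HepG2 cells bearing cis-regulated reporter constructs were treated 24 h; activity fitted bidirectionally relative to DMSO negative control.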

Sequence of Hepatocyte nuclear factor 3-beta (Homo sapiens) (Q9Y261 whole entry, looked up): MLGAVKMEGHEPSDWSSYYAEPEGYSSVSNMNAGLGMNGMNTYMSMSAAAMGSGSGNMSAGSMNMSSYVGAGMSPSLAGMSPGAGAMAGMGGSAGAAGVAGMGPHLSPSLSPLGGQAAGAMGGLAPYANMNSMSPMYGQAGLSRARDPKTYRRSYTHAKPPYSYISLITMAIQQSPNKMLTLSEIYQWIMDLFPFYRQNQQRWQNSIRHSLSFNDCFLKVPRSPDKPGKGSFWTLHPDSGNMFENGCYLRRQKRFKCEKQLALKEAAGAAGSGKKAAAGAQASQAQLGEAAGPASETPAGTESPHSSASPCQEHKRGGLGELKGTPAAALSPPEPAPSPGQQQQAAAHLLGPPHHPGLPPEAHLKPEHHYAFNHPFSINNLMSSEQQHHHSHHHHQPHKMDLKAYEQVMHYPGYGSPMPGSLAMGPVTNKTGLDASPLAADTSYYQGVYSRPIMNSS
Sequence of Transcription factor E2F1 (Homo sapiens) (Q01094 whole entry, looked up): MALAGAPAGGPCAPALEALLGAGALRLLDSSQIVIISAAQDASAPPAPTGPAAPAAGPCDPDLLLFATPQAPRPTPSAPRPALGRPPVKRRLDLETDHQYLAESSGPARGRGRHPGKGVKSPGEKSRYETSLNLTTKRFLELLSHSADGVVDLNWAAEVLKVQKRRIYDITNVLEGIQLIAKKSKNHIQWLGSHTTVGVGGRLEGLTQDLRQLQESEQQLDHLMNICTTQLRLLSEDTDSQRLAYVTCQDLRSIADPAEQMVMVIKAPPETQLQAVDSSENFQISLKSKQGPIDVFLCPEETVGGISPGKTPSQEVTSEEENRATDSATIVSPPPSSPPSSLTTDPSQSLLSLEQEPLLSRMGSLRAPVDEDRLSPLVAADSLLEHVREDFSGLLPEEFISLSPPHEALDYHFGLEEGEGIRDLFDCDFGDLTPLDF
Sequence of Aryl hydrocarbon receptor (Homo sapiens) (P35869 whole entry, looked up): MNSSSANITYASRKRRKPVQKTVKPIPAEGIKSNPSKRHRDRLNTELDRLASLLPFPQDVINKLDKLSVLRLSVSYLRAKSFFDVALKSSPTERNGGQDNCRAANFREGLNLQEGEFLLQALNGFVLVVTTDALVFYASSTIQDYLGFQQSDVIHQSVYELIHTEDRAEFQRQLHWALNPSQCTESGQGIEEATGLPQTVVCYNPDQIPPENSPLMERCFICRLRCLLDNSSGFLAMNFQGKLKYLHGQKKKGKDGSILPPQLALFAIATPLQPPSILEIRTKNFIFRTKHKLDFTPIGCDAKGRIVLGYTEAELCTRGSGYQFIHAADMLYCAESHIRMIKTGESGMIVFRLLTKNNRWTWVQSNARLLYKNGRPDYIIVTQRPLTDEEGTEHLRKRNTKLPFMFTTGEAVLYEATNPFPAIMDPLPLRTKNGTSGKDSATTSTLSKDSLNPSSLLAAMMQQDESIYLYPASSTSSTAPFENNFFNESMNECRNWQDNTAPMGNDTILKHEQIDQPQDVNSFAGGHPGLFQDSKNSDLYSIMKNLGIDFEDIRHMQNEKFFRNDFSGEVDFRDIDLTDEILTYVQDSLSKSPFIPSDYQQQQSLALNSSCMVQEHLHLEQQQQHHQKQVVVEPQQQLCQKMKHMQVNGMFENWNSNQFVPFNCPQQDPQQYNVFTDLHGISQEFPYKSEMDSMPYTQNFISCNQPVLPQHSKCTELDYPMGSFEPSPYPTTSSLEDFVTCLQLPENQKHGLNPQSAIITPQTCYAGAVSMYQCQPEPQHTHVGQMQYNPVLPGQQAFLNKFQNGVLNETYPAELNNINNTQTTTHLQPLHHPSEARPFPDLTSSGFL
Sequence of CCAAT/enhancer-binding protein beta (Homo sapiens) (P17676 whole entry, looked up): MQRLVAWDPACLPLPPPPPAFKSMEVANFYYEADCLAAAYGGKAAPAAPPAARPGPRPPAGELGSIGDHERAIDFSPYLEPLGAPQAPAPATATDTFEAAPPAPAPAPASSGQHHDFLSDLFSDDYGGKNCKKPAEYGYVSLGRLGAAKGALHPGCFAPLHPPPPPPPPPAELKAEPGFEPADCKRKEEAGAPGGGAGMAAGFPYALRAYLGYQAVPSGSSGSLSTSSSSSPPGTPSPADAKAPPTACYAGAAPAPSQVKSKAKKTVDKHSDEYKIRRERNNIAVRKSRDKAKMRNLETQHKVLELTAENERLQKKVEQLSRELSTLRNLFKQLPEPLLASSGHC
Sequence of Retinoic acid receptor alpha (Homo sapiens) (P10276 whole entry, looked up): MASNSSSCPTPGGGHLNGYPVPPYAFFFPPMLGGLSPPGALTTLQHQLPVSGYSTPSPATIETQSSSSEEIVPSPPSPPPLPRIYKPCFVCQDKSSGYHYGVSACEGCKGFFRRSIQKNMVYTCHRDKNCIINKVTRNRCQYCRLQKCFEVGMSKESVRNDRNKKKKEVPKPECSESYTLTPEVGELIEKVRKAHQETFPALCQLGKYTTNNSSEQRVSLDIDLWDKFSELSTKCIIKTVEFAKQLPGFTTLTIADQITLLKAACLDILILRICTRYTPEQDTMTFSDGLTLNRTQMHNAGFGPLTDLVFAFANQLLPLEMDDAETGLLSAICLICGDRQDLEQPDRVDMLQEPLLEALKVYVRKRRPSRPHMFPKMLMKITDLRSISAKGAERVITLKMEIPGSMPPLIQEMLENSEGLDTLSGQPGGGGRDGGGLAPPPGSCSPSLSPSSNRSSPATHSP

As for `CCCCCCCCC(CO)CCCCCC` (configuration not stated), the result in assay [1], in [3], in [5], in assay [6], in assay [7] and in assay [8] was inactive. Moreover, the call in assay [9], in [12], in assay [13], in assay [14], in [16] and in assay [17] was inactive. The AC50 (commonly the midpoint of the concentration-response curve, whichever way the signal moves) was 100 µM (active) in [2]; 8.41 µM (active) in assay [4]; 189 µM (active) in assay [10]; 34.3 µM (active) in [11]; 173 µM (active) in [15]; 65.5 µM (active) in assay [18].

Turning to `CCNc1nc(NC(C)(C)C)nc(OC)n1`, the compound was classed as inactive in assay [1], in assay [3], in assay [4], in [5], in assay [6] and in assay [7]. In addition, the call in [8], in assay [9], in assay [10], in [11], in assay [12] and in [13] was inactive. Further, the result in [14], in assay [19], in assay [16], in [17] and in [18] was inactive.

Take `CC1(C)C(=O)N(CO)C(=O)N1CO`: the compound was called inactive in assay [1], in [3], in [4], in assay [20], in [5] and in [6]. For the same compound, the result in [7], in [8], in assay [9], in [10], in assay [11] and in [12] was inactive. Further, the compound was called inactive in assay [14], in assay [19], in assay [15], in assay [16], in assay [17] and in assay [18].

`CC(C)C(=O)OCCOc1ccccc1`: the call in assay [1], in assay [3], in assay [4], in assay [5], in [6] and in [7] was inactive. Besides, the call in assay [9], in assay [10], in [11], in [12], in assay [13] and in [14] was inactive. Further, the compound was called inactive in assay [19], in [15], in [16], in assay [17] and in assay [18].

Take `CCCCCCCCCCCCc1ccc(O)cc1`: the AC50 in assay [1] is 0.35 µM (active). In addition, the result in [3], in [4], in assay [5], in [6], in [7] and in assay [8] was inactive. Also, the call in [9], in assay [10], in assay [11], in [12], in assay [13] and in assay [14] was inactive. Further, the compound was classed as inactive in assay [15], in assay [16], in assay [17] and in assay [18].
